# “And” between values parts separate entries of the source, which are not always exact repeats. Equal values may be shown once. Results filed as inconclusive are left out. Entries that show only a call come without a potency. Where a structure was tested more than once in an assay, its records may differ in their call. The source made the active and inactive calls. Unless noted, calls follow the shape of the full dose curve.
# Assays:
# [1] = Nuclear factor erythroid 2-related factor 2/antioxidant responsive element (Nrf2/ARE) small molecule agonists: qHTS cell viability counter screen in human keratinocytes (AID 1919968; active = well fitted curve in the direction sought with a large enough effect in the repeat runs; an effect the other way counts as inactive or inconclusive; also: nearly all actives have a fitted effect of over 55% in size; also: potency is read from the fitted curve at half-maximal effect)
# How it was run: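 Measured as CellTiter-Fluor fluorescence, this readout tracks cytotoxicity in the same wells as the ARE-luciferase screen. HaCaT reporter cells (1,500/well) received compounds after a 5 h pre-incubation and were exposed for 23 h.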
# [2] = Nuclear factor erythroid 2-related factor 2/antioxidant responsive element (Nrf2/ARE) small molecule agonists: luciferase reporter gene qHTS assay in human keratinocytes (AID 1919969); also: nearly all actives have a fitted effect of over 35% in size; also: potency is read from the fitted curve at half-maximal effect
# [3] = molecular target: Gonadotropin-releasing hormone receptor (Homo sapiens) (UniProt P30968); test: Human gonadotropin-releasing hormone receptor (GnRHR) small molecule agonists, calcium flux assay in GnRHR-HEK293 cells (AID 1920063); also: nearly all actives have a fitted effect of over 35% in size
# Sequence of Gonadotropin-releasing hormone receptor (Homo sapiens) (P30968 whole entry, looked up): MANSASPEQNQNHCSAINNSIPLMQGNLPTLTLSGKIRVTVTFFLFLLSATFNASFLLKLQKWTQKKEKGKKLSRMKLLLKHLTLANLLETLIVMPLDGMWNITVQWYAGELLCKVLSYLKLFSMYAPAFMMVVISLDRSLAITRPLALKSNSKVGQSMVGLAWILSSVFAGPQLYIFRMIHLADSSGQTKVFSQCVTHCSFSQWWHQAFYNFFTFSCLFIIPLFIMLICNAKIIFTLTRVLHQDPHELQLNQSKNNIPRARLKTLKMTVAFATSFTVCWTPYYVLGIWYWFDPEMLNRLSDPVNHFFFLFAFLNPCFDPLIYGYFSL
# How it was run: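 Fluorescence kinetics (480 nm excitation, 540 nm emission; 3 min, 1 s steps) report calcium mobilisation in human GnRHR-HEK293 cells in agonist mode. Dye incubation: 1 h, 37 C.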
# [4] = molecular target: KiSS-1 receptor (Homo sapiens) (UniProt Q969F8); test: Human kisspeptin (KISS1R) small molecule agonists, calcium flux assay in KISS1R-HEK293 cells (AID 1920064; active = well fitted curve in the direction sought with a large enough effect in the repeat runs; an effect the other way counts as inactive or inconclusive)
# Sequence of KiSS-1 receptor (Homo sapiens) (Q969F8 whole entry, looked up): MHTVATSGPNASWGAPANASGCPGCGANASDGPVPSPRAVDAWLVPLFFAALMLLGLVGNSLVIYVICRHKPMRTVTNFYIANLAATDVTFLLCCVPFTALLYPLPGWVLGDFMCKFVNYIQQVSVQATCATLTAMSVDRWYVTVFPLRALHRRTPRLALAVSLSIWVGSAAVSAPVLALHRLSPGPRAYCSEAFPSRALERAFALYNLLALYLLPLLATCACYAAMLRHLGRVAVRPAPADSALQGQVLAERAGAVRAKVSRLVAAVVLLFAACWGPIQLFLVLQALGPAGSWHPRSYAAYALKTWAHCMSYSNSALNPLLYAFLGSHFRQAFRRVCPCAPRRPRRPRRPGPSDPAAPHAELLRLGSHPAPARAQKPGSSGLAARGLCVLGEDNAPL
# How it was run: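 Measures KISS1R agonism through calcium-sensitive dye fluorescence in stably transfected HEK293 cells, read for 3 min after pin-tool compound delivery; 15-point titrations in triplicate.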
# [5] = G protein-coupled receptor (GPCR) small molecule agonists, calcium flux assay: HEK293 wild type cell line counter screen (AID 1920065)
# How it was run: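 Readout: fluorescence at 480 nm excitation/540 nm emission, sampled at 1 s intervals for 3 min. Cells had been cultured 18 h, then dye-loaded 1 h at 37 C before compound or ATP addition.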
# [6] = p53 small molecule agonists, cell-based qHTS assay with rat liver microsomes (AID 1963578)
# How it was run: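 Fluorescence from a beta-lactamase reporter under a p53 response element was measured after cells had been incubated 16 h at 37 C with test compound and rat liver microsomes plus NADPH (0.5 mg/mL final each).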
# [7] = p53 small molecule agonists, cell-based qHTS assay with human liver microsomes: qHTS cell viability counter screen (AID 1963579); also: nearly all actives have a fitted effect of over 45% in size
# How it was run: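 Seed p53RE-bla cells at 4,000 per well; incubate 5 h at 37 C; add compound, human liver microsomes and NADPH; incubate 16 h at 37 C; add CellTiter-Glo; after 30 min at room temperature, read luminescence.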
# [8] = p53 small molecule agonists, cell-based qHTS assay: qHTS cell viability counter screen (AID 1963581); also: nearly all actives have a fitted effect of over 45% in size; also: potency is read from the fitted curve at half-maximal effect
# How it was run: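 In the same plates used for the p53 bla reporter, HCT-116 cells given compounds for 16 h at 37 C received CellTiter-Glo; luminescence was recorded 30 min later at room temperature.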
# [9] = p53 small molecule agonists, cell-based qHTS assay (AID 1963582; active = well fitted activation curve with a large enough effect in the signal ratio in the repeat runs, not every such curve was filed as active; the % refers to the signal ratio; also: potency is read from the fitted curve at half-maximal effect)
# How it was run: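 Compounds are pin-transferred in DMSO onto p53RE-bla cells and incubated 16 h at 37 C. The B/G FRET beta-lactamase substrate is then applied for 2 h at RT and fluorescence recorded.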
# [10] = molecular target: 5-hydroxytryptamine receptor 2A (Homo sapiens) (UniProt P28223); test: 5-hydroxytryptamine receptor 2A (HTR2A) small molecule agonists, cell-based qHTS assay (AID 1963587); also: nearly all actives have a fitted effect of over 30% in size
# Sequence of 5-hydroxytryptamine receptor 2A (Homo sapiens) (P28223 whole entry, looked up): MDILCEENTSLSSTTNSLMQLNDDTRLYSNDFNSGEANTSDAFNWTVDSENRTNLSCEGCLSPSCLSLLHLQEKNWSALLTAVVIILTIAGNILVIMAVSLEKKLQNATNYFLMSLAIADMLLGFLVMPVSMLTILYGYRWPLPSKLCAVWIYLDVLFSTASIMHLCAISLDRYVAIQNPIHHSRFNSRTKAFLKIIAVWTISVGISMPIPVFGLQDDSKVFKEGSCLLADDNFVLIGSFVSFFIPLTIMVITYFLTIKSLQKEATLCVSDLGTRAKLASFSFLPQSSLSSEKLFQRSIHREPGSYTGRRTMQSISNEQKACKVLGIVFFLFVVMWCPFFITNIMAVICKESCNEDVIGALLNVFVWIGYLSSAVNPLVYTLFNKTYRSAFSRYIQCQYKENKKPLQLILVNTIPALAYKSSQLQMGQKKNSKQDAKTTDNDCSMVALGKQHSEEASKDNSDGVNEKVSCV
# How it was run: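 Kinetic calcium-flux fluorescence (2 min, 1 sec intervals) after compound addition in agonist mode. HTR2A-CHO cells were cultured 18 h, then dye-loaded 1 h at 37 C.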
# [11] = molecular target: Muscarinic acetylcholine receptor M1 (Homo sapiens) (UniProt P11229); test: Cholinergic receptor muscarinic 1 (CHRM1) small molecule antagonists, cell-based qHTS assay (AID 1963588); also: nearly all actives have a fitted effect of over 40% in size
# Sequence of Muscarinic acetylcholine receptor M1 (Homo sapiens) (P11229 whole entry, looked up): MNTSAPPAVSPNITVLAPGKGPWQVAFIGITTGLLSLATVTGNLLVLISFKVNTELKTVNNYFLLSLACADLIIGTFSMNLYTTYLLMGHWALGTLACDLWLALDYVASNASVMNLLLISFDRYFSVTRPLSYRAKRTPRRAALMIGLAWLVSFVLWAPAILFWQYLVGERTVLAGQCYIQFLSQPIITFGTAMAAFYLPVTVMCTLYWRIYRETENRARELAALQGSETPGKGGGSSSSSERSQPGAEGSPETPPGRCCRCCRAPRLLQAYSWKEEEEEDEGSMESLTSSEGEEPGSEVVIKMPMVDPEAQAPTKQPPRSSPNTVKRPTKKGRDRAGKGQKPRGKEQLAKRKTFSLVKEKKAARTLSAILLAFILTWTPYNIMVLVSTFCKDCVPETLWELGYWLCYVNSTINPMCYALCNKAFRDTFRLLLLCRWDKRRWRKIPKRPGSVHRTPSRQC
# How it was run: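 CHRM1-CHO calcium-flux assay, antagonist mode. Cells were seeded 18 h, dye-loaded 1 h at 37 C and given compound for 5 min at RT, then acetylcholine was added at 50nM. FDSS fluorescence was read 3 min; 15 concentrations, three runs.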
# [12] = molecular target: Muscarinic acetylcholine receptor M1 (Homo sapiens) (UniProt P11229); test: Cholinergic receptor muscarinic 1 (CHRM1) small molecule agonists, cell-based qHTS assay (AID 1963589); also: nearly all actives have a fitted effect of over 35% in size
# How it was run: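 Each compound was tested at 15 concentrations across three independent runs on dye-loaded CHO cells stably expressing human CHRM1, reading intracellular calcium fluorescence kinetically at 1 sec intervals.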
# [13] = cAMP Responsive Elements (CRE) small molecule agonists, cell-based qHTS assay (AID 1963590)
# How it was run: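 Cell line: CRE-bla HEK 293T; medium DMEM/10% dialyzed FBS/0.1 mM NEAA/1 mM pyruvate/25 mM HEPES; 3 h compound exposure; beta-lactamase FRET readout after 2 h substrate loading at RT.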
# [14] = cAMP Responsive Elements (CRE) small molecule antagonists, cell-based qHTS assay (AID 1963591; active = well fitted inhibition curve with a large enough effect in the signal ratio in the repeat runs, not every such curve was filed as active; the % refers to the signal ratio)
# How it was run: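 Inhibition of NKH477-driven (0.25 uM final) CRE-beta-lactamase signal in HEK293T cells, 3 h compound exposure at 37 °C, detected by FRET substrate fluorescence.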
# [15] = molecular target: Beta-2 adrenergic receptor (Homo sapiens) (UniProt P07550); test: Adrenergic beta2 receptor (ADRB2) small molecule antagonists, cell-based qHTS assay (AID 1963592); also: series mostly up to about 92 µM; nearly all actives have a fitted effect of over 50% in size
# Sequence of Beta-2 adrenergic receptor (Homo sapiens) (P07550 whole entry, looked up): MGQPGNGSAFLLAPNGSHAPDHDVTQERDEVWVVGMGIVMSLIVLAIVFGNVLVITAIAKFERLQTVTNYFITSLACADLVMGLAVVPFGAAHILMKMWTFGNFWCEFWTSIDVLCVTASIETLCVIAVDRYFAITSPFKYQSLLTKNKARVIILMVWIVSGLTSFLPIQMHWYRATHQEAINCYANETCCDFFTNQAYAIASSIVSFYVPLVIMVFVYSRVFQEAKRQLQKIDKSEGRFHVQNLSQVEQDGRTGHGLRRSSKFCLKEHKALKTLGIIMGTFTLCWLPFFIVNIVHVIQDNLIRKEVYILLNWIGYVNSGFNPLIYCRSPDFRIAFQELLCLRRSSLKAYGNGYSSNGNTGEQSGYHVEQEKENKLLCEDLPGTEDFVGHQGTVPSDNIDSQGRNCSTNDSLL
# How it was run: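 Cells (CHO, stable ADRB2 overexpression) incubated 18-20hr at 37C; compounds added from DMSO; agonist mix (1nM isoproterenol, 100uM IBMX, 25uM Ro-20-1724) added; 0.5hr RT; d2-cAMP and anti-cAMP-cryptate added; 1hr RT; 665/615 nm read.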
# [16] = molecular target: D(2) dopamine receptor (Homo sapiens) (UniProt P14416); test: Dopamine D2 receptor (DRD2) small molecule agonists, cell-based qHTS assay (AID 1963594); also: nearly all actives have a fitted effect of over 35% in size
# Sequence of D(2) dopamine receptor (Homo sapiens) (P14416 whole entry, looked up): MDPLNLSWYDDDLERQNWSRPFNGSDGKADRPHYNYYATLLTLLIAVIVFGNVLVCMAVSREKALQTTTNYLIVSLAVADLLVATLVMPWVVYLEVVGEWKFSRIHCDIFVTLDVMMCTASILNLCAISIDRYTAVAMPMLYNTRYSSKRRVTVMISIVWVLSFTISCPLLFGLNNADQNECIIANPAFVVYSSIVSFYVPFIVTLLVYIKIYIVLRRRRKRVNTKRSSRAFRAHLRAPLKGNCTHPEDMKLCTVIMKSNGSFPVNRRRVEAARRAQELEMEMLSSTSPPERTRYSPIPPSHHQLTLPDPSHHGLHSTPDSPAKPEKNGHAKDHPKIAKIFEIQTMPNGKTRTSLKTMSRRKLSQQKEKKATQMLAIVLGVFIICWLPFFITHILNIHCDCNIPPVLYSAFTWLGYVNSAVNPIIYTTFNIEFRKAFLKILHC
# How it was run: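 cAMP accumulation in DRD2-HEK293 cells measured by HTRF after 1 h detection; compounds added 10 min before NKH477 (200nM […]) forskolin-analogue stimulation, 30 min at room temperature, with Ro20-1724 present at 0.1 mM final.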
# [17] = molecular target: D(2) dopamine receptor (Homo sapiens) (UniProt P14416); test: Dopamine D2 receptor (DRD2) small molecule antagonists, cell-based qHTS assay (AID 1963595; active = well fitted inhibition curve with a large enough effect in the signal ratio in the repeat runs, with a control signal flat; the % refers to the signal ratio)
# How it was run: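 DRD2-HEK293; 0.1 mM Ro20-1724; cpd 10 min RT; NKH477 200 nM + quinpirole 12 nM, 30 min RT; HTRF cAMP (cAMP-d2/anti-cAMP cryptate), 665/620 nm ratio after 1 h.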
# [18] = p53 small molecule agonists, cell-based qHTS assay with rat liver microsomes: qHTS cell viability counter screen (AID 1963580); also: nearly all actives have a fitted effect of over 45% in size
# How it was run: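 HCT-116 p53RE-bla, 4,000 cells/well, 5 h pre-incubation; cpd + rat liver microsomes 0.5 mg/mL + NADPH 0.5 mg/mL (final); 16 h, 37 C; CellTiter-Glo, 30 min RT; luminescence.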
# [19] = molecular target: 5-hydroxytryptamine receptor 2A (Homo sapiens) (UniProt P28223); test: 5-hydroxytryptamine receptor 2A (HTR2A) small molecule antagonists, cell-based qHTS assay (AID 1963586); also: nearly all actives have a fitted effect of over 45% in size; also: potency is read from the fitted curve at half-maximal effect
# How it was run: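 Antagonist-mode intracellular calcium assay: DOI (4 nM) added after 5 min compound pre-incubation at room temperature to dye-loaded HTR2A-CHO cells. Fluorescence followed for 3 min, sampled every second.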
# [20] = molecular target: Beta-2 adrenergic receptor (Homo sapiens) (UniProt P07550); test: Adrenergic beta2 receptor (ADRB2) small molecule agonists, cell-based qHTS assay (AID 1963593);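 also: CHO cells stably overexpressing human ADRB2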
# How it was run: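 CHO cells stably over-expressing ADRB2 were plated overnight at 37C, then dosed with compounds plus a stimulation mix containing 100uM IBMX and 25uM Ro-20-1724 for 0.5hr at room temperature. cAMP was measured by HTRF competition, 1hr.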
Compound,Potency [1],Potency [2],Potency [3],Potency [4],Potency [5],Potency [6],Potency [7],Potency [8],Potency [9],Potency [10],Potency [11],Potency [12],Potency [13],Potency [14],Potency [15],Potency [16],Potency [17],Potency [18],Potency [19],Potency [20]
O=S(=O)(O)c1cccc2ccccc12,inactive,inactive,inactive,inactive,inactive,inactive,inactive,inactive,inactive,inactive,inactive,inactive,inactive,inactive,inactive,inactive,inactive,–,–,–
COc1c(Cl)ccc(Cl)c1C(=O)O,inactive,inactive,inactive,inactive,inactive,–,inactive,inactive,–,inactive,inactive,inactive,inactive,inactive,inactive,inactive,inactive,inactive,inactive,inactive
CCN(CC)c1ccc2c(C)cc(=O)oc2c1,inactive,inactive,inactive,inactive,inactive,–,inactive,inactive,25.9 µM (active) and 32.4 µM (active),inactive,inactive,inactive,–,–,inactive,inactive,inactive,inactive,inactive,–
Cc1ccc2oc(=O)ccc2c1,inactive,inactive,inactive,inactive,inactive,–,inactive,inactive,–,inactive,inactive,inactive,inactive,inactive,inactive,inactive,inactive,inactive,inactive,inactive
COc1ccccc1C=O,inactive,inactive,inactive,inactive,inactive,inactive,inactive,inactive,inactive,inactive,inactive,inactive,inactive,–,inactive,inactive,inactive,inactive,–,inactive
O=S(=O)(O)c1ccc(N=Nc2c(O)ccc3cc(S(=O)(=O)O)ccc23)cc1,30.8 µM (active),inactive,inactive,inactive,inactive,–,inactive,inactive,–,inactive,inactive,inactive,inactive,inactive,–,–,–,inactive,inactive,–
CC(C)(C)OC=O,inactive,inactive,inactive,inactive,inactive,inactive,inactive,inactive,inactive,inactive,inactive,inactive,inactive,inactive,inactive,inactive,inactive,inactive,–,inactive
CCCCCCCCS,inactive,inactive,inactive,inactive,inactive,inactive,inactive,inactive,inactive,inactive,inactive,inactive,inactive,inactive,inactive,inactive,–,–,inactive,–
Cc1c(N)cccc1C(F)(F)F,inactive,inactive,inactive,inactive,inactive,inactive,–,inactive,inactive,inactive,inactive,–,inactive,inactive,inactive,inactive,inactive,inactive,inactive,–
FC(F)(F)C(Cl)Br (configuration not stated),inactive,inactive,inactive,inactive,inactive,inactive,inactive,inactive,inactive,inactive,inactive,inactive,inactive,inactive,inactive,inactive,inactive,inactive,–,inactive
CC1=CC(=O)c2ccccc2C1=O,27.3 µM (active) and 26.6 µM (active),13.3 µM (active),inactive,inactive,inactive,inactive,inactive,40.8 µM (active) and inactive,inactive,inactive,inactive,inactive,–,–,inactive,inactive,inactive,inactive,–,inactive
CCCCc1ccc2cccc(S(=O)(=O)O)c2c1,inactive,inactive,inactive,inactive,inactive,inactive,inactive,inactive,inactive,inactive,inactive,inactive,inactive,inactive,inactive,inactive,inactive,–,inactive,inactive
CO[Si](CCCNCCN)(OC)OC,inactive,inactive,inactive,inactive,inactive,–,inactive,inactive,–,inactive,inactive,inactive,inactive,inactive,inactive,inactive,inactive,inactive,inactive,inactive
CC(C)c1ccc(S(=O)(=O)O)cc1,inactive,inactive,inactive,inactive,inactive,–,inactive,inactive,–,inactive,inactive,inactive,inactive,inactive,inactive,inactive,–,inactive,inactive,inactive
CC(C)(C)c1ccc(CCC=O)cc1,inactive,inactive,inactive,inactive,inactive,inactive,inactive,inactive,inactive,inactive,–,inactive,inactive,–,inactive,inactive,inactive,inactive,inactive,–
CC(=O)c1ccc2c(c1)CCCC2,inactive,inactive,inactive,inactive,inactive,inactive,–,inactive,inactive,inactive,inactive,inactive,inactive,inactive,inactive,inactive,inactive,inactive,inactive,inactive
O=C1OC[C@H](Cc2cccc(O)c2)[C@H]1Cc1cccc(O)c1,inactive,inactive,inactive,inactive,inactive,inactive,–,–,inactive,inactive,inactive,inactive,inactive,inactive,inactive,inactive,inactive,inactive,inactive,inactive
Cc1ncc(CSSCc2cnc(C)c(O)c2CO)c(CO)c1O,inactive,inactive,inactive,inactive,inactive,inactive,–,inactive,inactive,inactive,inactive,inactive,inactive,inactive,inactive,inactive,inactive,–,–,inactive
C=C(C)C(=O)OC(C)C,inactive,inactive,inactive,inactive,inactive,inactive,inactive,inactive,inactive,inactive,inactive,inactive,inactive,inactive,inactive,inactive,inactive,inactive,–,inactive
CC(C)=O,inactive,inactive,inactive,inactive,inactive,inactive,inactive,inactive,–,inactive,inactive,inactive,inactive,inactive,inactive,inactive,inactive,inactive,inactive,inactive
CC/C=C\CCOC(=O)CC,inactive,inactive,inactive,inactive,inactive,inactive,inactive,–,inactive,inactive,inactive,inactive,inactive,inactive,inactive,inactive,inactive,inactive,inactive,inactive
CCc1ccccc1O,inactive,60.8 µM (active) and inactive,inactive,inactive,inactive,–,inactive,inactive,–,inactive,inactive,inactive,–,inactive,inactive,inactive,inactive,inactive,inactive,inactive
CC(=O)OCc1ccco1,inactive,inactive,inactive,inactive,inactive,–,inactive,inactive,–,inactive,inactive,inactive,inactive,inactive,inactive,inactive,inactive,inactive,inactive,–
O=C(O)c1cc2ccccc2cc1O,inactive,inactive,inactive,inactive,inactive,–,inactive,inactive,–,inactive,inactive,inactive,–,inactive,inactive,inactive,inactive,inactive,inactive,inactive
C=C[C@H]1CN2CC[C@H]1C[C@@H]2[C@@H](O)c1ccnc2ccc(OC)cc12,inactive,inactive,inactive,inactive,inactive,–,inactive,inactive,–,–,inactive,inactive,inactive,inactive,inactive,inactive,inactive,inactive,inactive,inactive
CN1Cc2c(N)cccc2C(c2ccccc2)C1 (configuration not stated),inactive,inactive,inactive,inactive,inactive,–,inactive,inactive,–,inactive,inactive,–,inactive,inactive,inactive,inactive,inactive,inactive,14.9 µM (active),inactive
O=S(=O)(Oc1ccc(Cl)cc1Cl)c1ccccc1,inactive,69.8 µM (active),inactive,inactive,inactive,–,inactive,inactive,–,inactive,inactive,inactive,inactive,inactive,inactive,inactive,inactive,inactive,inactive,–
OCCNCCO,inactive,inactive,inactive,inactive,inactive,–,inactive,inactive,–,inactive,inactive,inactive,inactive,inactive,inactive,–,inactive,inactive,inactive,–
CCCCCOC(C)=O,inactive,68.6 µM (active),inactive,inactive,inactive,–,inactive,inactive,–,inactive,inactive,inactive,inactive,inactive,inactive,inactive,inactive,inactive,–,inactive
